Assay outcomes: PubChem, University of Kansas High Throughput Screening Laboratory
Most compounds without a hit are left out; they make up all but 3.6% or so of the library.
Pf apPOL inh: Pf-apPOL DNA polymerase inhibition | Recombinant Pf-apPOL, molecular beacon fluorescence, 1.5 h | inhibition, % at 10 µM | 210,000 compounds, 0.25% hits
mHTT-CaM PPI inh: inhibitors of human mutant huntingtin-calmodulin interaction. P42858. AlphaScreen His-mHTT/GST-CaM binding, luminescence. inhibition, % at 15 µM. 190,000 compounds, 3.6% hits. AID 1671202
A number is an active result; . = inactive; / = not tested or not shown. Rule as the data show it: active = inhibition above about 50%; inactive = the rest.

SMILES	Pf apPOL inh	mHTT-CaM PPI inh
Cc1ccc(C)c(S(=O)(=O)N=C2C=CC(=O)C(Br)=C2)c1	.	65
Cc1ccc(C(=O)NCCSc2c[nH]c3ccccc23)cc1[N+](=O)[O-]	.	.
CC(=O)N1CCCC2(C1)Nc1ccccc1NC2=NCc1ccccc1 (stereo not drawn)	.	72.2
CCNS(=O)(=O)c1cccnc1Nc1cccc(Cl)c1	.	.
O=C(Nc1ccc(F)cc1)c1cnc(-c2ccc(F)cc2)nc1-c1ccncc1	88	.
O=S(=O)(NCc1cccnc1)c1ccc2[nH]c3c(c2c1)CCCC3	.	.
CCc1ccc(C=C2Oc3cc(OC)ccc3C2=O)cc1	.	.
N#C/C(=C\c1cc([N+](=O)[O-])ccc1Cl)C(=O)NCCc1c[nH]c2ccccc12	.	96.0
COc1ccccc1N1CCN(Cc2cc(OC)c(O)c([N+](=O)[O-])c2)CC1	.	.
CCOC(=O)Cc1csc(NC(=O)CN(C)C(=O)c2ccc(=O)[nH]c2)n1	.	.
O=C1Nc2ccc(Br)cc2/C1=C/c1cccc(Cl)c1	.	.
Cc1cccc(NC(=O)COc2c(C)cc(Cl)cc2Cl)n1	58	.
CCCN(C)C(=O)c1ccc2c(c1)N(C(=O)NC)CC2	.	.
O=C1c2ccc(Oc3ccc([N+](=O)[O-])cc3)cc2C(=O)N1c1ccccc1F	.	.
CCC(=O)N1CCCC(c2ccnc(Nc3cccc(C)c3)n2)C1 (stereo not drawn)	.	57
O=C(Cc1cccc(F)c1)Nc1nnc(C2CC(=O)N(c3ccc(F)cc3)C2)o1 (stereo not drawn)	.	74
Oc1cccc2ccc(Oc3cccc4cccnc34)nc12	.	.
Cc1c(Cl)cccc1NS(=O)(=O)c1cc2c(s1)CCN(C(=O)C1CCC1)C2	.	51
COc1ccc(-c2csc(Nc3ccc(S(N)(=O)=O)cc3)n2)cc1OC	.	50
Cc1ccc2nc(-c3cc(N=Cc4ccc([N+](=O)[O-])cc4)ccc3O)oc2c1	.	.
CC(=O)Nc1ccc(OCc2cn(CC(=O)c3ccc(O)cc3)nn2)cc1	.	52
COc1ccccc1NC(=O)C1=C(C)Nc2nc3ccccc3n2C1c1cccc([N+](=O)[O-])c1 (stereo not drawn)	.	.
Nc1ccc(-c2nc3ccc(C(=O)c4ccc5nc(-c6ccc(N)cc6)[nH]c5c4)cc3[nH]2)cc1	.	.
Nc1ccc2nc(-c3ccccc3Br)[nH]c2c1	.	57
CSCCC(C(=O)O)n1c(O)c(C2=c3cc(Br)ccc3=NC2=O)sc1=S (stereo not drawn)	/	51
SMILES	Pf apPOL inh	mHTT-CaM PPI inh
Oc1ccc2ccccc2c1C(N=Cc1ccccc1)c1ccccc1 (stereo not drawn)	.	/
CN(C)S(=O)(=O)c1ccc(C(=O)Nc2nnc(-c3ccc(Cl)s3)o2)cc1	.	.
Cn1c(=O)n(C)c2cc(/C=C3\C(=O)NN(c4ccc(Br)cc4)C3=O)ccc21	.	.
Cn1c(=O)c2ccnn2c2ccc(C(=O)Nc3ccc(F)cc3)cc21	.	.
COc1cc(Cl)ccc1NC(=O)c1cnn2c(C(F)(F)F)cc(-c3cccs3)nc12	.	.
O=C(CCSc1nnc2scc(-c3ccccc3)n12)NCCc1ccccc1	.	.
CCCCS(=O)(=O)N1CCN(C)C(c2ccc(C)cc2)C1 (stereo not drawn)	.	.
Cc1ccc2nc(-c3ccc(N=Cc4ccc5c(c4)OCO5)cc3O)oc2c1	.	60
Cc1ccc(N2CC(C(=O)Nc3nc4ccccc4s3)CC2=O)cc1Cl (stereo not drawn)	.	55
CC(C)(C)c1cc(-c2cc(C(C)(C)C)c(O)c(C(C)(C)C)c2)cc(C(C)(C)C)c1O	.	/
CCCCC[C@H](C)N1C[C@H](COCc2ccccc2)Oc2cc(N3CC[C@@H](N(C)C)C3)ccc2S1(=O)=O	.	100.2
CC(=O)OCC1OC(Oc2ccccc2C(=O)O)C(OC(C)=O)C(OC(C)=O)C1OC(C)=O (stereo not drawn)	.	.
O=C(c1cc2ccccc2[nH]1)N1CCC2(CC1)NC(=O)N(Cc1ccccc1Cl)C2=O	.	.
COc1ccc(NC(=O)C2CCN(c3ccc(F)cc3)C2=O)cc1OC (stereo not drawn)	.	.
CC(C)(C)[C@H]1CCC(=O)N([C@H](CSc2ccccc2)Cc2ccccc2)CC1	.	.
Fc1ccc(C2=NCCC(c3ccccc3)O2)cc1 (stereo not drawn)	.	51
N#Cc1cc2c(N)c(C(=O)c3ccc(Cl)cc3)sc2nc1N	.	.
O=C(c1ccc(Cl)cc1)N1N=C(c2ccccc2)CC1(O)C(F)(F)F (stereo not drawn)	.	54.0
CN1C(=O)CNC(=O)c2c1nc(N1CCOCC1)n2C	.	.
O=C(Nc1cnc2ccccc2c1)c1cn(-c2ccc(F)cc2F)c(=O)c2ccccc12	.	.
COc1ccc(CC(=O)N2CCc3cn(C)c4cccc(c34)C2)cc1	.	57.2
COc1ccc(-c2cn3c(n2)N(C(=O)Cc2cccs2)CCC3)cc1	.	.
O=C1NC(=Nc2cccc(Cl)c2Cl)S/C1=C\c1ccc(O)c(O)c1	.	83.0
[O-]c1n[n+](-c2ccc(Cl)cc2)no1	/	.
COc1ccc(C=NNC(=O)c2sc(=S)n(-c3ccccc3)c2N)cc1	.	/
